The source of these data is PubChem BioAssay (NCI).

SMILES strings stand for the structures. Compounds without any hit were thinned out: in the full panel of roughly 83,000, 20% have a hit.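 Each cell line was grown in a 96-well plate and treated with one concentration of compound for 48 hours. Values below 10 were considered active.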 The source made the active and inactive calls.

One experiment has as its system TK-10 renal. The experiment is described as follows: NCI-60 one-dose screen, 48 h (100 = growth as untreated, 0 = no growth, -100 = all killed). The following applies: 10 µM unless noted.
Take `COc1ccc(NC(=O)CSc2nnc(-c3ccc4nc(-c5ccccc5)[nH]c4c3)o2)cc1`: the growth was 121% (inactive). On the same count and under the same terms, for `COc1ccc(N2C(=O)c3cc(Cl)ccc3NC2SCc2ccccc2)cc1` (configuration not stated) the value was 96.2% (inactive); for `O=C(CSc1nc2ccccc2c(=O)n1-c1ccccc1)Nc1ccc(-c2nc3ccc([N+](=O)[O-])cc3[nH]2)cc1`, 127% (inactive). As to `O=C(NCCn1ccnc1)c1ccc(-c2nc3ccc4[nH]ncc4c3c3c2CCCC3)cc1`, the growth was 77.7% (inactive). Still for that read-out and setting: the figure for `CCCC(=O)NC(c1cccnc1)c1cc(C(C)(C)C)c2cccnc2c1O` (configuration not stated) is 42.3% (inactive); for `NC(N)=Nc1ccc(Oc2cccc(Nc3ccc(Cl)cc3)c2)cn1` it is 50% (inactive); for `O=C(CN1CCN(c2cc(=O)[nH]c3ccc(F)cc23)CC1)Nc1ccc(Cl)cc1` it is 62.2% (inactive). Same read-out and setting: the figure for `C=C(C=O)[C@@H]1CC[C@]2(C)[C@H](C(=O)C=C3[C@H]4C[C@](C)(C(=O)OC)CC[C@]4(C)CC[C@]32C)[C@@]1(C)CCC#N` is 48.9% (inactive).

The next experiment has as its system ACHN renal. The description is as above. The following applies: 10 µM unless noted.
Consider `Cc1ccc(NC(=O)c2ccc(CN3CCN(C)CC3)cc2)cc1Oc1ccc(-c2[nH]nc3ncnc(N)c23)cc1`, for which the growth is 101% (inactive). Same read-out and setting: the figure for `CCCn1cnc2c(c1=N)C(c1ccc(Cl)cc1)c1sc3c(C)cccc3c1O2` (configuration not stated) is 29.1% (inactive); for `C=C(C=O)[C@@H]1CC[C@]2(C)[C@H](CC=C3[C@H]4[C@@H](C)[C@H](C)CC[C@]4(C(=O)OC)CC[C@]32C)[C@@]1(C)CCC#N` it is -71.9% (active). On to `NC(N)=Nc1ccc(Oc2cccc(NC(N)=Nc3ccc(I)cc3F)c2)cn1`, for which the growth is 94.9% (inactive). On the same count and under the same terms, for `Cc1occc1-c1nc2s/c(=C/c3ccc(-c4cc(C(F)(F)F)ccc4Cl)o3)c(=O)n2n1` the value was 102% (inactive); for `C[C@H]1c2[nH]c3ccccc3c2C[C@H]2C(=O)N(CCCCCCC(=O)NO)CC(=O)N21`, 90.1% (inactive).

Regarding `COc1ccc(-c2cc(-c3ccc(Cl)cc3)c(C#N)c(=O)n2Cc2ccc(C(=O)O)cc2)cc1`, the growth is 102% (inactive).

For `O=C1[C@H]2Cc3c([nH]c4ccccc34)[C@@H](c3ccc(Cl)cc3)N2C(=O)CN1C1CCN(Cc2ccccc2)CC1`, the growth is 40.6% (inactive). `COc1cc(-c2nn(C(C)(C)C)cc2-c2ccnc(NCCCNS(=O)(=O)c3ccc(C)cc3)n2)ccc1Cl`: the growth is 89.6% (inactive). As to `CCCCNNC(=O)c1ccc(-c2cccc(F)c2F)cc1`, the growth is 22.4% (inactive). On the same count and under the same terms, for `CC1(C)CC[C@]2(C(=O)N3CCOCC3)CC[C@]3(C)C(=CC[C@@H]4[C@@]5(C)C/C(=C/c6ccccn6)C(=O)C(C)(C)[C@@H]5CC[C@]43C)[C@@H]2C1` the value was 76.9% (inactive). The same measure, in the same setting: the figure for `O=S(=O)(NCCNc1nccc(-n2cnc3ccccc32)n1)c1ccc(Br)cc1` is 93.6% (inactive); for `CC1(C)CC[C@]23CC[C@]4(C)[C@H](CC[C@@H]5[C@@]6(C)CCCN(CO)C(C)(C)[C@@H]6CC[C@]54C)[C@H]2[C@H]1OC3` it is 96.7% (inactive). For `O=C1[C@H]2Cc3c([nH]c4ccccc34)[C@@H](c3ccc(Br)cc3)N2C(=O)CN1C1CCN(CC2CCCCC2)CC1`, the growth was -95.1% (active). Still for that read-out and setting: the figure for `COc1ccc([C@H]2c3[nH]c4ccccc4c3C[C@H]3C(=O)N(C4CCN(Cc5c(Cl)cccc5Cl)CC4)CC(=O)N23)c(OC)c1` is 86.8% (inactive). On the same count and under the same terms, for `NS(=O)(=O)c1ccc(Nc2nc(Nc3ccccc3)nc3nnc(SCC(=O)NC4CCCCC4)n23)cc1` the value was 99.1% (inactive). As to `O=C(NNc1nc2cc(F)ccc2n2c(CN3CCC(O)C3)ccc12)c1cnccn1` (configuration not stated), the growth was 14.3% (inactive). On the same count and under the same terms, for `CCN(CC)c1cn(-c2ccc(S(N)(=O)=O)cc2)nn1` the value was 106% (inactive); for `O=[N+]([O-])c1cc(/C=N/Nc2nc(N/N=C/c3ccc(Cl)c([N+](=O)[O-])c3)nc(N3CCCCC3)n2)ccc1Cl`, 35.2% (inactive); for `CC(=O)Nc1cccc(Nc2nc(N[C@@H](C)c3ccccc3)c3ccccc3n2)c1`, 28.6% (inactive). Take `COc1ccc(COc2ccc(/C=C3\C(=O)Nc4ccccc43)cc2OC)cc1`: the growth is 92.4% (inactive). The same measure, in the same setting: the figure for `CCNC(=O)Oc1ccc(/C(=C(/C)c2ccccc2)c2ccc(OCCN3CCCCCC3)cc2)cc1` is 18.9% (inactive); for `COc1cc(/C=N/NC(=O)c2cn(C3CC3)c3c(OC)c(N4CC5CCCNC5C4)c(F)cc3c2=O)ccc1O` (configuration not stated) it is 35.3% (inactive). The same measure, in the same setting: for `CC(C)c1ccc(NCc2cn(-c3ccc(C(=O)O)cc3)nc2-c2cc(C(F)(F)F)cc(C(F)(F)F)c2)cc1` the value was 92.6% (inactive).
